According to the supplement of paper PMC10849652:
The full data set covers some 7,900 targets. This sample favours those with a hit. About 0.6% of all pairs of compound and target were hits.

Columns and labels:
Assay in all cases: log2 fold change, soluble protein after heating vs DMSO (PISA); higher = thermal stabilisation; K562 cells, 10 uM, 30 min; active = over 0.2 and 3.5 SD of the protein, either way, in both replicates (recomputed)
[1] = compound: C1=CC=C(C=C1)[C@H](COC2=CC3=C(C=C2)NC(=O)N3)NC(=O)C4=CC=CN(C4=O)CC5=CC(=C(C=C5)F)F
In short: (§1)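 K562 cells at 2×10^6 cells/mL were treated for 30 min with 10 μM compound, and aliquots were heated for 3 min over 48°C-58°C before pooling. Extraction used PBS with 0.5% NP-40 at 4°C, and soluble protein was the supernatant after 21,000xg for 90 min, measured by TMTpro 16plex LC-MS/MS with channel sums equalised. Thermal stability values, relative to control samples and from duplicates, are log2 fold changes.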

[2] = compound: CC1=C(SC2=C1C(=N[C@H](C3=NN=C(N32)C)CC(=O)N)C4=CC=C(C=C4)Cl)C
In short: as §1

[3] = compound: CC1=C2C(=CC=C1)N=C(N(C2=O)C3=CC=CC=C3C)CN4C=NC5=C(N=CN=C54)N
In short: as §1

[4] = compound: Cc1sc2c(c1C)C(c1ccc(Cl)cc1)=N[C@@H](CC(=O)OC(C)(C)C)c1nnc(C)n1-2
In short: as §1

[5] = compound: c1ccc([C@@H]2C[C@H]2NC2CCNCC2)cc1
In short: as §1

Measured: log2 fold change

ACO2 (UniProt Q99798)
Sequence of UniProt Q99798 (Q99798 whole entry, looked up): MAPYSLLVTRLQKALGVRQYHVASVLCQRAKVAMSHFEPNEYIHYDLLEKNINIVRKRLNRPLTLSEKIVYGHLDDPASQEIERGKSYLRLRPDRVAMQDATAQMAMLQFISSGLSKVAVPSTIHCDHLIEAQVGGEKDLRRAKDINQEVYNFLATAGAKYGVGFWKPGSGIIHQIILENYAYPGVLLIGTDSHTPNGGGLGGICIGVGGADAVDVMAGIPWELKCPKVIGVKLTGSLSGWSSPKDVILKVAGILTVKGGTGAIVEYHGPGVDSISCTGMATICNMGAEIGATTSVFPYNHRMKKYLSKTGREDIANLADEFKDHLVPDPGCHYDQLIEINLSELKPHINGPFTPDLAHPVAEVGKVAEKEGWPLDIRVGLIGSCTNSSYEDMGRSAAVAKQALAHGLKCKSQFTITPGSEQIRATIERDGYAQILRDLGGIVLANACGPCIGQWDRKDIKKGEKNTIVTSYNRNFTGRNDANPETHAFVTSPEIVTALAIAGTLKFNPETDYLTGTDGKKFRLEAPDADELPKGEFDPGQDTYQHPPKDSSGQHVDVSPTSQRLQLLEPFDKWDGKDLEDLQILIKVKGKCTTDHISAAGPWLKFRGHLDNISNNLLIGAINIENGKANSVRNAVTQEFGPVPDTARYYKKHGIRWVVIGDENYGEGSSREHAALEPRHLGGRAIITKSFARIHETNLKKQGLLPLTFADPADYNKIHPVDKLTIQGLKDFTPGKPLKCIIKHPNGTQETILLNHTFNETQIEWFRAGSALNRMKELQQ
inactive: [1] 0 | [2] 0.067 | [3] 0.044 | [4] -0.023 | [5] -0.046

ACAD9 (UniProt Q9H845)
Sequence of UniProt Q9H845 (Q9H845 whole entry, looked up): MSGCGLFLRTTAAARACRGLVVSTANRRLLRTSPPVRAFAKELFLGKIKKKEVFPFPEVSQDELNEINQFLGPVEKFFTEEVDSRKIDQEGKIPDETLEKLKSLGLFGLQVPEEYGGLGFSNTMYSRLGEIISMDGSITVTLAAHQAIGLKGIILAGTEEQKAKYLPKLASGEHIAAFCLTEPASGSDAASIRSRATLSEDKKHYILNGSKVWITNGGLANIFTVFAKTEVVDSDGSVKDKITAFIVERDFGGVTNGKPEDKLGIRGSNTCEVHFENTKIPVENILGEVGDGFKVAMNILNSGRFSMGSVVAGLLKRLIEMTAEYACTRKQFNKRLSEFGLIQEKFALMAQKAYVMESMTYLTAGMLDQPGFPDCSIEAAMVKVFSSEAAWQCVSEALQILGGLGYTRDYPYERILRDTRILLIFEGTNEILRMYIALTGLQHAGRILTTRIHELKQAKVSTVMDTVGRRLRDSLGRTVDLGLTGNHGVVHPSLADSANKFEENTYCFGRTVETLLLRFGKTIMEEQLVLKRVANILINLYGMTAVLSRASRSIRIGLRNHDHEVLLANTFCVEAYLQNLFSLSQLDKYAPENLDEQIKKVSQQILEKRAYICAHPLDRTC
inactive: [1] 0.012 | [2] 0.028 | [3] 0.031 | [4] 0.022 | [5] 0.009

ATF7 isoform 6 (UniProt P17544)
Sequence of UniProt P17544 (P17544 whole entry, looked up): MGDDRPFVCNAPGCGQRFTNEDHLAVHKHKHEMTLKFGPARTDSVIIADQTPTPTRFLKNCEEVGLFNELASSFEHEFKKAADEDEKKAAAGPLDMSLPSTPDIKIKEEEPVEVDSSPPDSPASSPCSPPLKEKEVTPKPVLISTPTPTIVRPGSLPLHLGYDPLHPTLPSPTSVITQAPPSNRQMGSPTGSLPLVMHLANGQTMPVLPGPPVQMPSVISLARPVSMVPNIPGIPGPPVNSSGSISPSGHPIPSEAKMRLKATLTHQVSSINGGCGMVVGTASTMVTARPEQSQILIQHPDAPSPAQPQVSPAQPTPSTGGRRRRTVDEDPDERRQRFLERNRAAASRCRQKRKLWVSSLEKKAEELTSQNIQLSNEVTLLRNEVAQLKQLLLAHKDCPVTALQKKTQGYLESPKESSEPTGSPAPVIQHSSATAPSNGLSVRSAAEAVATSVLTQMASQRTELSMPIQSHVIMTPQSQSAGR
inactive: [1] -0.097 | [2] 0 | [3] -0.187 | [4] 0.184 | [5] -0.034

AKR1C2 (UniProt P52895)
Sequence of UniProt P52895 (P52895 whole entry, looked up): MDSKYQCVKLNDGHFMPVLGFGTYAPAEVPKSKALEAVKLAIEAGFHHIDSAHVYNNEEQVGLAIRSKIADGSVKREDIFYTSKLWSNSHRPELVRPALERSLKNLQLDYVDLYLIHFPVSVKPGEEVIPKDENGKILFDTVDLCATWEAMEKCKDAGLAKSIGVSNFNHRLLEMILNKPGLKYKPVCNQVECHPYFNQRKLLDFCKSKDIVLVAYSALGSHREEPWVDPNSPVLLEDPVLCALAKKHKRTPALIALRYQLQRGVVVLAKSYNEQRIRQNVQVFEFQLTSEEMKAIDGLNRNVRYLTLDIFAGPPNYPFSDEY
inactive: [1] 0 | [2] -0.04 | [3] 0.086 | [4] 0.057 | [5] -0.011

ATP7B (UniProt P35670)
Sequence of UniProt P35670 (P35670 whole entry, looked up): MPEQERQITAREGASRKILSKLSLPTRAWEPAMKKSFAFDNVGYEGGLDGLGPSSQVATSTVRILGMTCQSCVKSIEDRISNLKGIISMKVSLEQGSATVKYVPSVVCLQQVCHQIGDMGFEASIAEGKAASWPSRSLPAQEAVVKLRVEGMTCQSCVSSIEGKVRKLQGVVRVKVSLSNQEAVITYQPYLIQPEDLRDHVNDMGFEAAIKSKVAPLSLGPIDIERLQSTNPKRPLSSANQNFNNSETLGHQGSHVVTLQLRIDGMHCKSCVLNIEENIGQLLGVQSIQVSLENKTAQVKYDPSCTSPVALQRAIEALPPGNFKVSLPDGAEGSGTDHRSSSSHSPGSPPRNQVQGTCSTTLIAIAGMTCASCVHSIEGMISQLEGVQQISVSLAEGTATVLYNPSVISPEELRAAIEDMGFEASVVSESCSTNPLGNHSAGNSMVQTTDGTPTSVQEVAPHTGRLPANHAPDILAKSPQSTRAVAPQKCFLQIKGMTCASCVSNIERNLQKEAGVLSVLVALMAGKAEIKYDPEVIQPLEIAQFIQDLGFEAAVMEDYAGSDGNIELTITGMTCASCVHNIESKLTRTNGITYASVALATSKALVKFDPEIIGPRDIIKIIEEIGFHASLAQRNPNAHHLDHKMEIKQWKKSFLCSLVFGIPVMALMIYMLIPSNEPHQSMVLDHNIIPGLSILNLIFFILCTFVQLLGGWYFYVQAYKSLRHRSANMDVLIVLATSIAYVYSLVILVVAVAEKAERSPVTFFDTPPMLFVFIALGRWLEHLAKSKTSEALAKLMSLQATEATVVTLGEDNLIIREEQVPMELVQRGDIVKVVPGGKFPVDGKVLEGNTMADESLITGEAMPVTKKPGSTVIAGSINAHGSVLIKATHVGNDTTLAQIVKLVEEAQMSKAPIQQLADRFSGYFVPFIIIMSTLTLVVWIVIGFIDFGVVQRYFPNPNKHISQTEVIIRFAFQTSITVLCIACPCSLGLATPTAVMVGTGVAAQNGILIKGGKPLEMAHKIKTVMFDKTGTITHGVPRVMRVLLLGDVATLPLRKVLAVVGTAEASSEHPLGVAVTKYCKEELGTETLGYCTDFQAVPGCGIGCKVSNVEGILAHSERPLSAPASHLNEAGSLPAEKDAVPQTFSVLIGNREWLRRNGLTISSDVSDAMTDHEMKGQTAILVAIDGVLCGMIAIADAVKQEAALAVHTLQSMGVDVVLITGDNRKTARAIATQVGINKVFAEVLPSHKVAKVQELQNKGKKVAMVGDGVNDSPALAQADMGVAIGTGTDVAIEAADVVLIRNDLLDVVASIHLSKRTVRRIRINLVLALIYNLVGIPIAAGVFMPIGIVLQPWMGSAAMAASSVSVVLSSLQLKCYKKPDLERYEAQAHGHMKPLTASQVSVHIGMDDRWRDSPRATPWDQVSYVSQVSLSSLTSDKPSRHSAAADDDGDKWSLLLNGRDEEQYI
inactive: [1] 0 | [2] 0.094 | [3] 0.014 | [4] 0.022 | [5] 0.076

BZW1 isoform 3 (UniProt Q7L1Q6)
Sequence of UniProt Q7L1Q6 (Q7L1Q6 whole entry, looked up): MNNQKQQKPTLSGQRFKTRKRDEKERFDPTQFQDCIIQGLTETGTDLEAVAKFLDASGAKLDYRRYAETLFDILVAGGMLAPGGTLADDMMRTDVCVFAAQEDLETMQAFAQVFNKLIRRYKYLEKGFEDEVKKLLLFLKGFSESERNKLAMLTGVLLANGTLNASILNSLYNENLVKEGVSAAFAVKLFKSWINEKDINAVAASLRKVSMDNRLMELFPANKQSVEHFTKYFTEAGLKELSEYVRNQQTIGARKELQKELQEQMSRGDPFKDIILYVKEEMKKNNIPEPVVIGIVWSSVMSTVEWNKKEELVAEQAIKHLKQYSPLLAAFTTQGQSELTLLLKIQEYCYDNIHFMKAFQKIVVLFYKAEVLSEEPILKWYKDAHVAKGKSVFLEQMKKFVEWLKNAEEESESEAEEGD
inactive: [1] -0.227 | [2] 0.002 | [3] 0.044 | [4] -0.044 | [5] -0.017

ALDH18A1 (UniProt P54886)
Sequence of UniProt P54886 (P54886 whole entry, looked up): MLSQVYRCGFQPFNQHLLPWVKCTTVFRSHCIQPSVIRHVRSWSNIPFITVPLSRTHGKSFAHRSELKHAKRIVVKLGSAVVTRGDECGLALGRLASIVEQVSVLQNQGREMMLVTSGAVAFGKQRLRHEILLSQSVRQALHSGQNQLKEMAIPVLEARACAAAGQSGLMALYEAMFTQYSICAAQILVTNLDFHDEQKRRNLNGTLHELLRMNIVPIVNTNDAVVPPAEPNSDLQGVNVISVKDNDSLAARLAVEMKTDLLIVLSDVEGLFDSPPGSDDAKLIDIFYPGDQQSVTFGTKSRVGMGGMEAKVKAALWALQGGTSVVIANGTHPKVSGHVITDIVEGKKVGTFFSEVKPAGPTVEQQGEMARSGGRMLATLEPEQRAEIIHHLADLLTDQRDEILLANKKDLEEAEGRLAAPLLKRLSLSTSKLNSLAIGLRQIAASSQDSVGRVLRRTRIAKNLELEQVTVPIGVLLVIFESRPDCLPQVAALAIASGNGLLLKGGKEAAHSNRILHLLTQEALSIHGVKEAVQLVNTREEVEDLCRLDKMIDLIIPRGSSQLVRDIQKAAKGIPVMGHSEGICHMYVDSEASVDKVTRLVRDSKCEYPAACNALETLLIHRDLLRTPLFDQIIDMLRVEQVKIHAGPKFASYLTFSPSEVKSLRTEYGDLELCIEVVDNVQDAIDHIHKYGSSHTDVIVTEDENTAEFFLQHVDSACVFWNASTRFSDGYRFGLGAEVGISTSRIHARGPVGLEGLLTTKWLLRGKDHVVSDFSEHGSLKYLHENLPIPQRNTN
inactive: [1] -0.107 | [2] -0.038 | [3] 0.028 | [4] 0.018 | [5] 0.02
